Data reported in PubChem BioAssay (NCI).
Compounds without any hit were thinned out: in the full panel of roughly 83,000, 20% have a hit.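 Single-dose data. Exposure time 48 hours. Values below 10 considered active.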 Activity calls are given as the source filed them.

Key:
Assay in all cases: NCI-60 one-dose screen, 48 h (100 = growth as untreated, 0 = no growth, -100 = all killed)
Conditions in all cases: 10 µM unless noted
NCI-H23 lung = tested on: NCI-H23 lung
NCI-H226 lung = tested on: NCI-H226 lung
NCI-H322M lung = tested on: NCI-H322M lung
HOP-62 NSCLC = tested on: HOP-62 NSCLC
NCI-H460 lung = tested on: NCI-H460 lung
HOP-92 NSCLC = tested on: HOP-92 NSCLC
NCI-H522 lung = tested on: NCI-H522 lung
A549/ATCC NSCLC = tested on: A549/ATCC NSCLC
786-0 renal = tested on: 786-0 renal
COLO 205 colon = tested on: COLO 205 colon
DU-145 prostate = tested on: DU-145 prostate
K-562 leukemia = tested on: K-562 leukemia
MALME-3M melanoma = tested on: MALME-3M melanoma
MDA-MB-231 breast = tested on: MDA-MB-231 breast
RXF 393 renal = tested on: RXF 393 renal
SF-268 CNS = tested on: SF-268 CNS
SF-295 CNS = tested on: SF-295 CNS
SF-539 CNS = tested on: SF-539 CNS
UACC-257 melanoma = tested on: UACC-257 melanoma
M14 melanoma = tested on: M14 melanoma

Measured: growth

COC(=O)[C@]12CC[C@@H](C(=O)/C=C/c3cccnc3)[C@@H]1[C@H]1CC[C@@H]3[C@@]4(C)C/C(=C/c5cccnc5)C(=O)C(C)(C)[C@@H]4CC[C@@]3(C)[C@]1(C)CC2
active: NCI-H23 lung -48.3% | NCI-H226 lung -44.4% | NCI-H322M lung -80.7% | HOP-62 NSCLC -85.6% | NCI-H460 lung -78.4% | HOP-92 NSCLC -79.9% | NCI-H522 lung -59.7% | A549/ATCC NSCLC -9.34% | 786-0 renal -92.3% | COLO 205 colon -45.1% | DU-145 prostate -67.8% | K-562 leukemia -21.6% | MALME-3M melanoma -95.2% | MDA-MB-231 breast -81.3% | RXF 393 renal -93.6% | SF-268 CNS -80.8% | SF-295 CNS -98.5% | SF-539 CNS -96.5% | UACC-257 melanoma -58.9% | M14 melanoma -80.3%

COc1ccc2c(c1)c(-c1nc(-c3c[nH]c4ncccc34)cs1)cn2CCNC(=O)OC(C)(C)C
inactive: NCI-H23 lung 70.6% | NCI-H226 lung 72% | NCI-H322M lung 82.6% | HOP-62 NSCLC 64.1% | NCI-H460 lung 82.2% | HOP-92 NSCLC 54.9% | NCI-H522 lung 61% | A549/ATCC NSCLC 72.6% | 786-0 renal 73.6% | COLO 205 colon 84.6% | DU-145 prostate 89.3% | K-562 leukemia 62.4% | MALME-3M melanoma 103% | MDA-MB-231 breast 53.2% | RXF 393 renal 83.1% | SF-268 CNS 83.5% | SF-295 CNS 85.1% | SF-539 CNS 66.5% | UACC-257 melanoma 98.5% | M14 melanoma 69.3%

O=C(/C=C/c1cccc2ccccc12)Nc1ncc(Cc2ccccc2)s1
active: NCI-H460 lung 2.17% | K-562 leukemia 8.6% | RXF 393 renal -10% | SF-295 CNS -40.1% | SF-539 CNS -24.4% | M14 melanoma -21.3%
inactive: NCI-H23 lung 22.1% | NCI-H226 lung 28.4% | NCI-H322M lung 12.5% | HOP-62 NSCLC 28.7% | HOP-92 NSCLC 70.3% | NCI-H522 lung 34.5% | A549/ATCC NSCLC 19.5% | 786-0 renal 34.3% | COLO 205 colon 12.1% | DU-145 prostate 21.2% | MALME-3M melanoma 21.7% | MDA-MB-231 breast 25% | SF-268 CNS 50.8% | UACC-257 melanoma 60.8%

COc1cc2c(cc1-c1c(C)noc1C)ncc1nc(C3CC3)n([C@H](C)COC(F)F)c12
inactive: NCI-H23 lung 65.4% | NCI-H226 lung 58.1% | NCI-H322M lung 47.8% | HOP-62 NSCLC 43.4% | NCI-H460 lung 60.7% | HOP-92 NSCLC 37% | NCI-H522 lung 27.4% | A549/ATCC NSCLC 36.1% | 786-0 renal 51.6% | COLO 205 colon 25.1% | DU-145 prostate 72.4% | K-562 leukemia 30.4% | MALME-3M melanoma 80.4% | MDA-MB-231 breast 51% | RXF 393 renal 53.9% | SF-268 CNS 71.2% | SF-295 CNS 56.8% | SF-539 CNS 39.4% | UACC-257 melanoma 36.3% | M14 melanoma 44.2%

COc1ccc2c(c1)c1nc3cc(C)c(C)cc3nc1n2CCN(C)C
active: NCI-H23 lung 1.6% | NCI-H226 lung 7.41% | NCI-H322M lung 3.67% | NCI-H460 lung -22% | NCI-H522 lung 6.94% | A549/ATCC NSCLC -75% | 786-0 renal -60.8% | COLO 205 colon -23.8% | K-562 leukemia -2.38% | MALME-3M melanoma -30.8% | MDA-MB-231 breast -2.89% | SF-295 CNS 4.6% | SF-539 CNS -13.2% | UACC-257 melanoma 8.99% | M14 melanoma 4.45%
inactive: HOP-62 NSCLC 20.3% | HOP-92 NSCLC 41% | DU-145 prostate 11.9% | RXF 393 renal 13.2% | SF-268 CNS 31.3%

O=C1CCCC=CC[C@H]2C=C(Cl)C(=O)C2=CC[C@H](CCCCC(F)(F)F)OC(=O)CCCC=CC[C@H]2C=C(Cl)C(=O)C2=CC[C@H](CCCCC(F)(F)F)OC(=O)CCCC=CC[C@H]2C=C(Cl)C(=O)C2=CC[C@H](CCCCC(F)(F)F)O1
inactive: NCI-H23 lung 65.2% [6.25 µM] | NCI-H226 lung 113% [6.25 µM] | NCI-H322M lung 99.1% [6.25 µM] | HOP-62 NSCLC 85.9% [6.25 µM] | NCI-H460 lung 89.6% [6.25 µM] | HOP-92 NSCLC 126% [6.25 µM] | NCI-H522 lung 34.4% [6.25 µM] | A549/ATCC NSCLC 93.7% [6.25 µM] | 786-0 renal 108% [6.25 µM] | COLO 205 colon 80% [6.25 µM] | DU-145 prostate 62.4% [6.25 µM] | K-562 leukemia 32.1% [6.25 µM] | MALME-3M melanoma 106% [6.25 µM] | MDA-MB-231 breast 51.5% [6.25 µM] | RXF 393 renal 86% [6.25 µM] | SF-268 CNS 82.8% [6.25 µM] | SF-295 CNS 107% [6.25 µM] | SF-539 CNS 93% [6.25 µM] | UACC-257 melanoma 79.3% [6.25 µM] | M14 melanoma 59.5% [6.25 µM]

O=[N+]([O-])c1cc(S(=O)(=O)c2ccc(F)c([N+](=O)[O-])c2)ccc1F
inactive: NCI-H23 lung 103% | NCI-H226 lung 109% | NCI-H322M lung 110% | HOP-62 NSCLC 121% | NCI-H460 lung 99.3% | HOP-92 NSCLC 88.6% | NCI-H522 lung 89% | A549/ATCC NSCLC 102% | 786-0 renal 100% | COLO 205 colon 83% | DU-145 prostate 98.1% | K-562 leukemia 40.4% | MALME-3M melanoma 132% | MDA-MB-231 breast 103% | RXF 393 renal 82.9% | SF-268 CNS 108% | SF-295 CNS 111% | SF-539 CNS 109% | UACC-257 melanoma 75.4% | M14 melanoma 81.7%

COc1ccc2c(c1)c(-c1nc(-c3cn(C)c4ncccc34)cs1)cn2CCN
inactive: NCI-H23 lung 81.2% | NCI-H226 lung 84.2% | NCI-H322M lung 77.2% | HOP-62 NSCLC 77.1% | NCI-H460 lung 31.7% | HOP-92 NSCLC 57.8% | NCI-H522 lung 93% | A549/ATCC NSCLC 45.7% | 786-0 renal 94.4% | COLO 205 colon 77% | DU-145 prostate 69.6% | K-562 leukemia 68.6% | MALME-3M melanoma 105% | MDA-MB-231 breast 63.3% | RXF 393 renal 96.1% | SF-268 CNS 95.8% | SF-295 CNS 99.1% | SF-539 CNS 89.1% | UACC-257 melanoma 98.3% | M14 melanoma 97.3%

Oc1cccc2ccc(N/N=C/c3cc(CN4CCCCC4)c(O)c4ncccc34)nc12
active: NCI-H23 lung -10.8% | NCI-H226 lung -30% | HOP-62 NSCLC 1.83% | NCI-H460 lung -40.3% | NCI-H522 lung -16% | A549/ATCC NSCLC -10.3% | 786-0 renal 5.33% | COLO 205 colon 8.41% | MDA-MB-231 breast -4.71% | RXF 393 renal 9.94% | SF-295 CNS -5.38% | SF-539 CNS 4.73% | M14 melanoma -24.8%
inactive: NCI-H322M lung 25.5% | HOP-92 NSCLC 36.9% | DU-145 prostate 24.1% | K-562 leukemia 13.1% | MALME-3M melanoma 19.1% | SF-268 CNS 12.6% | UACC-257 melanoma 13.4%

CC[C@H](CC[C@@H](C)[C@H]1CC[C@H]2[C@@H]3/C(=C/c4cccnc4)C(=O)C4=CC(=O)CC[C@]4(C)[C@H]3CC[C@]12C)C(C)C
inactive: NCI-H23 lung 69.3% | NCI-H226 lung 87.5% | NCI-H322M lung 98.4% | HOP-62 NSCLC 99.2% | NCI-H460 lung 98.5% | HOP-92 NSCLC 81.6% | NCI-H522 lung 91% | A549/ATCC NSCLC 54.4% | 786-0 renal 105% | COLO 205 colon 113% | DU-145 prostate 103% | K-562 leukemia 76.4% | MALME-3M melanoma 97.6% | MDA-MB-231 breast 95.2% | RXF 393 renal 91.2% | SF-268 CNS 103% | SF-295 CNS 86.5% | SF-539 CNS 105% | UACC-257 melanoma 87.8% | M14 melanoma 88%

COc1ccc2c(c1)c(-c1nc(-c3c[nH]c4ncccc34)cs1)cn2CCN
inactive: NCI-H23 lung 68% | NCI-H226 lung 70.6% | NCI-H322M lung 57.7% | HOP-62 NSCLC 58.3% | NCI-H460 lung 45% | HOP-92 NSCLC 29% | NCI-H522 lung 65.6% | A549/ATCC NSCLC 48.2% | 786-0 renal 72.1% | COLO 205 colon 32.2% | DU-145 prostate 59.7% | K-562 leukemia 41.5% | MALME-3M melanoma 81.6% | MDA-MB-231 breast 53.7% | RXF 393 renal 59.9% | SF-268 CNS 80.1% | SF-295 CNS 95.3% | SF-539 CNS 68.8% | UACC-257 melanoma 98.2% | M14 melanoma 67.5%

CN(CSc1ccc(Cl)cc1)c1ccc(CSc2ccc(Cl)cc2)cc1
inactive: NCI-H23 lung 90.6% | NCI-H226 lung 43.3% | NCI-H322M lung 86.4% | HOP-62 NSCLC 118% | NCI-H460 lung 62% | HOP-92 NSCLC 57.2% | NCI-H522 lung 32% | A549/ATCC NSCLC 50.5% | 786-0 renal 31.6% | COLO 205 colon 41% | DU-145 prostate 87.8% | K-562 leukemia 83.7% | MALME-3M melanoma 102% | MDA-MB-231 breast 22.2% | RXF 393 renal 68.7% | SF-268 CNS 43.3% | SF-295 CNS 70.5% | SF-539 CNS 47.4% | UACC-257 melanoma 76% | M14 melanoma 49.7%

COc1cc2nc(Cl)nc(Nc3cccc(C(=O)/C=C/c4ccc(F)cc4)c3)c2cc1OC
inactive: NCI-H23 lung 76% | NCI-H226 lung 73.2% | NCI-H322M lung 86.5% | HOP-62 NSCLC 85.9% | NCI-H460 lung 95.4% | HOP-92 NSCLC 75.3% | NCI-H522 lung 73.4% | A549/ATCC NSCLC 70.2% | 786-0 renal 57.7% | COLO 205 colon 89.5% | DU-145 prostate 85.7% | MALME-3M melanoma 81.2% | MDA-MB-231 breast 62.4% | RXF 393 renal 69.4% | SF-268 CNS 89.6% | SF-295 CNS 74.1% | SF-539 CNS 25.8% | UACC-257 melanoma 102% | M14 melanoma 62%
active: K-562 leukemia 7.78%

COc1ccc(C(=O)c2ccc(C)cc2)c(OC)c1OC
inactive: NCI-H23 lung 82.9% | NCI-H226 lung 90.1% | NCI-H322M lung 111% | HOP-62 NSCLC 78.5% | NCI-H460 lung 87.1% | HOP-92 NSCLC 85.6% | NCI-H522 lung 81.8% | A549/ATCC NSCLC 78.3% | 786-0 renal 107% | COLO 205 colon 70.8% | DU-145 prostate 89.8% | K-562 leukemia 40% | MALME-3M melanoma 92.5% | MDA-MB-231 breast 75.9% | RXF 393 renal 86.1% | SF-268 CNS 85.9% | SF-295 CNS 74.5% | SF-539 CNS 77% | UACC-257 melanoma 82.9% | M14 melanoma 61.3%
